# High-throughput results as filed in PubChem.
# D1 antag = blocks dopamine activation of the human D1 receptor; 3.2% of 360,000 active; activity change, negative = inhibition, % at 10 µM; HEK293 TREx D1 cells, calcium flux, dopamine EC80; hits give low values; in the data active = activity change below about -30%; also: % is scaled to controls: 0 for no effect and ±100 for the full control effect
#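 Tetracycline-induced HEK293 T-REx cells with force-coupled D1 receptor were loaded with a no-wash calcium dye. Compound was added after a 10 s baseline and read kinetically for 180 s; EC80 dopamine was then added and calcium flux followed another 180 s.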
# D1 agonist = agonists of human D1 dopamine receptor; HEK293 T-REx D1 cells, calcium flux, agonist mode; activation, % at 2 µM; 1% of 360,000 active; also: 0% is about no effect
#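 Inducible HEK293 T-REx D1 cells, force-coupled to calcium signalling, were plated at 4000 cells/well with tetracycline and held overnight at 30 C. After no-wash calcium dye loading, compound-evoked calcium rise over 180 s flagged agonists.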
# TRHR ag = activates the human TRH receptor | activation, % at 2 µM | TRHR cells, calcium flux fluo-8, FDSS agonist mode | 0.18% of 360,000 active; also: 0% is about no effect
# Target sequence (P34981 whole entry, looked up): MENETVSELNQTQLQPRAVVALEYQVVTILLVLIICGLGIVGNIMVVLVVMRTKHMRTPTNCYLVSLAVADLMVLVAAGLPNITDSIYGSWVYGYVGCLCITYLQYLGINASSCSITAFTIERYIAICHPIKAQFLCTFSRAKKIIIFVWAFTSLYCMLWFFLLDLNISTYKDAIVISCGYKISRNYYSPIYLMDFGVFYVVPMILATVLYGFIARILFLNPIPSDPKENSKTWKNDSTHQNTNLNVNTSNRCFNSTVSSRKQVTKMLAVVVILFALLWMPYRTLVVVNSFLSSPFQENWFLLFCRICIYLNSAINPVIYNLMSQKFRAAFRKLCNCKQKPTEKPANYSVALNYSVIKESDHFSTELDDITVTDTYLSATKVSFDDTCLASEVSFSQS
#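 Steps: seed TRHR cells overnight; add fluo-8 no-wash Ca dye, RT 30 min–1.5 h; record 10 s baseline; pin-transfer compounds; monitor fluorescence 1 cycle/s for the agonist window. Calcium increases flag candidate agonists.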
# TRHR enhancer = allosteric enhancers of human TRH receptor; enhancement, % at 2 µM; TRHR cells, fluo-8 calcium fluorescence, EC20 TRH enhancement; 0.66% of 360,000 active; in the data active = enhancement above about 30%; also: 0% is about no effect
#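 Enhancer read-out: after compound pinning and an initial kinetic agonist-mode read, an EC20 of TRH (10 nM final) was injected and fluo-8 calcium signal (Ex 480/Em 530) followed at 1 s/cycle for 100 cycles in TRHR-expressing cells.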
# D1 potentiator = potentiators of human D1 dopamine receptor. P21728. HEK293 TREx D1 cells, calcium flux, dopamine EC20 potentiation. potentiation, % at 10 µM. 0.036% of 360,000 active; in the data active = potentiation above about 30%; also: 0% is about no effect
# * hit, by the source's call; . = not tested or not shown; ! = repeats disagree. Hits are enriched below; roughly 4.7% of the tested compounds scored in any of these assays. Rule as the data show it, unless noted: active = activation above about 30%; inactive = the rest.
SMILES,D1 antag,D1 agonist,TRHR ag,TRHR enhancer,D1 potentiator
Cc1cn(C)c(CC(=O)NCc2cccc(Cl)c2)c1C(=O)O,17.5,-0.1,0.2,11.1,-0.7
COc1cc2c(cc1OC)-c1n[nH]c(=S)n1C(C)(C)C2,-59.2*,-0.4,-0.5,0.0,-11.7
O=[N+]([O-])c1nn(-c2ccc(Cl)cc2)n(O)c1=NCc1ccncc1,-42.2*,5.3,-1.6,-5.8,-4.5
N#Cc1c(-c2ccco2)nc(SCC(=O)Nc2cccc(Cl)c2)[nH]c1=O,17.6,5.4,-0.6,-1.6,-4.2
Cc1oc2ccc(O)c(CN(C)Cc3ccccc3)c2c1C(=O)Nc1ccccc1,-44.4*,-2.1,-1.2,13.3,-4.3
CCCc1nc(SCC(=O)Nc2ccc(N3CCOCC3)cc2)c2ccccc2n1,-35.6*,0.8,0.6,2.3,-19.7
C=CCN1C(=O)C2(NNc3ccccc3O2)c2ccccc21 (stereo not given),-21.7,44.8*,7.5,8.4,-1.2
N=C(N=C(N)N)N1CCc2ccccc21,-37.4*,0.5,0.1,1.9,-6.7
OCCN1CCN(CC/C=C2/c3ccccc3Sc3ccc(Cl)cc32)CC1,-100.2*,26.6,-0.6,0.3,-5.3
Cc1cccc(OCC(=O)Nc2ccccc2C(=O)OCc2cc(=O)n3nc(C)sc3n2)c1,2.3,1.0,1.1,0.6,0.6
COc1ccc(NC(=O)c2ccc(-n3cccn3)c([N+](=O)[O-])c2)cc1,-4.4,6.4,-0.6,-2.1,-4.8
O=C(c1cc2ccccc2oc1=O)N1CCCC1,-7.1,1.2,1.2,2.3,-1.4
Cc1nc2ccccc2cc1OCc1ccccc1,-59.0*,16.8,1.2,1.2,-6.7
O=c1ccc2cc(S(=O)(=O)N3CCCC3)ccc2[nH]1,-2.2,0.2,0.5,6.4,-1.6
O=C(Cc1ccc2c(c1)OCCO2)N1CCN(S(=O)(=O)c2cccs2)CC1,-34.9*,15.2,-0.1,-2.8,-12.2
Cc1cc(C)c(OCCOCCN2CCN(C)CC2)c(Cl)c1,-7.4,-2.3,0.3,11.7,0.0
Cc1cccc(NC(=O)c2ccc(C(=O)Nc3cccc(C)c3C)cc2)c1C,-2.2,1.2,-1.0,-3.3,-0.8
CCCCn1c(CN2CCN(C(=O)OCC)CC2)nc2c1c(=O)n(C)c(=O)n2C,30.8,0.8,0.8,-5.0,-1.3
COc1ccc(N2CCN(C(=O)CCn3cnc4onc(-c5ccc(F)cc5)c4c3=O)CC2)cc1,-15.9,1.3,-1.0,-8.6,-4.3
O=C(NCc1cccnc1)Nc1ccc(Cl)c(Cl)c1,-45.6*,12.9,0.6,-6.7,-6.3
C/C(=N\Nc1ccc(C(=O)O)cc1)c1ccc(Cl)s1,3.6,50.1*,0.8,-0.1,-0.1
O=C(COc1cccc(C(F)(F)F)c1)N1CCN(c2ccccc2O)CC1,-34.5*,11.7,-0.1,-3.9,-6.2
O=C(Cc1ccc(Cl)cc1)Nc1ncc([N+](=O)[O-])s1,-43.1*,31.0*,1.7,-13.9,-6.5
CCc1ccc(C2(C)SC(NC(C)=O)=NN2C(C)=O)cc1 (stereo not given),2.4,55.7*,-2.5,-0.3,1.4
COc1ccccc1Nc1cc(C)nc2nc(-c3ccccc3)nn12,7.8,6.6,-1.1,-6.5,-0.1
SMILES,D1 antag,D1 agonist,TRHR ag,TRHR enhancer,D1 potentiator
Cc1c(Cl)cccc1NC(=O)c1oc2ccc(S(=O)(=O)N3CCC4(CC3)OCCO4)cc2c1C,-5.8,4.5,0.9,21.5,2.1
COC(=O)c1c(NC(=O)CCCOc2ccc(C(C)(C)C)cc2)sc2c1C(C(=O)OC)CC2 (stereo not given),9.1,9.6,0.7,-2.4,-2.9
O=C(COc1ccc(Cl)cc1)Nc1ncc([N+](=O)[O-])s1,-31.6*,27.7,3.8,-9.9,-4.4
COc1ccc(S(=O)(=O)NCC(c2ccco2)N2CCN(c3ccc(F)cc3)CC2)cc1C (stereo not given),.,-0.2,-0.3,-8.9,-4.5
CC1N=C2c3ccccc3N=C(SCC(=O)NCCc3ccccc3)N2C1=O (stereo not given),-7.1,-0.9,0.2,2.9,1.1
COc1ccccc1NC(=O)N1CC(=O)Nc2sc3c(c2C1c1ccccc1)CCCC3 (stereo not given),3.7,0.9,0.2,-1.7,1.9
Cc1ccc(S(=O)(=O)N2CCN(C(=O)CSc3nnc(-c4ccco4)o3)CC2)cc1,-40.4*,0.2,-0.7,5.7,-7.8
COC(=O)CN1C(=O)C(O)(c2c(C)[nH]c3ccccc23)c2ccccc21 (stereo not given),-3.9,11.0,0.3,-3.1,-7.7
COc1ccc(C)cc1NC(=O)CSc1nnc(-c2ccco2)n1N,-19.1,1.2,-0.7,8.5,-5.8
CN1CCN(c2ccc(-c3nc(-c4ccccc4)no3)cc2[N+](=O)[O-])CC1,-37.5*,6.5,0.3,3.6,-3.0
c1ccc2[nH]c(CSc3nc4ccccc4o3)nc2c1,-3.1,32.7*,0.2,7.5,-2.6
Cc1nc2ccc(NS(=O)(=O)c3ccc4c(c3)OCCO4)cc2s1,-31.4*,25.1,0.9,-3.0,-2.5
CC(=O)c1ccc(OC(=O)C2c3ccccc3Oc3ccccc32)cc1,-4.1,6.3,1.3,-9.1,3.9
COc1ccc(CCN(C)Cc2ccc(OC)c(OCc3ccccc3)c2)cc1OC,-16.0,8.1,0.4,-1.5,-5.2
O=C(Nc1ccccc1N1CCOCC1)c1cccnc1,-79.4*,0.6,-0.1,-2.6,-10.8
O=C(NC1(C(F)(F)F)C(=O)Nc2c1c(=O)[nH]c(=O)n2-c1ccccc1)c1ccccc1Cl (stereo not given),-0.6,0.2,0.8,-2.5,-4.3
CCOc1cc(/C=C/C(=O)c2ccc(OC)c(CN3CCOCC3)c2)cc(Br)c1O,-1.3,40.9*,39.6*,-7.3,-4.5
Cc1ccccc1OCC(=O)Nc1ccccc1C(=O)OCc1cc(=O)n2ccsc2n1,11.3,-1.4,-1.3,0.2,0.1
Cc1nc(CC(=O)Nc2nc(C(C)(C)C)cs2)cs1,-38.4*,11.9,-1.2,15.4,-7.4
Cc1[nH][nH]c(=O)c1C(c1c(C)[nH][nH]c1=O)c1cn(Cc2ccc(F)cc2)c2ccccc12,-31.8*,-1.2,1.1,3.3,-1.2
CS(=O)(=O)N1CCN(C(=O)c2ccc(Br)s2)CC1,-31.8*,-2.2,0.4,-0.5,-4.0
Cc1cccc(C)c1NC(=O)CN(C)S(=O)(=O)c1ccc2c(c1)n(C)c(=O)c(=O)n2C,23.6,1.3,0.2,-7.6,-2.4
Oc1c(Br)cc(Br)cc1-c1nc2ccccc2s1,-30.1*,2.6,-0.6,-2.4,-1.2
O=C(COc1ccc2c(c1)CCC2)N1CCN(c2cccc(C(F)(F)F)c2)CC1,-44.1*,8.0,-0.1,19.7,-1.8
CCc1nn(C(CC)C(=O)NCc2ccc(OC)c(OC)c2)c(=O)c2cc3oc(C)cc3n12 (stereo not given),40.9,0.5,-2.0,41.3*,4.5
